PP1 counter = counter-screen for PP5 inhibitors: inhibitors of human PP1-alpha. P62136. purified PP1alpha, OMFP fluorescence. inhibition, % at 6.7 µM. hit rate 0.9% among 320,000. AID 2235;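 active = inhibition above the mean inhibition of all tested compounds plus 3 SD, computed separately for each screening campaign, cut at about 15% in these data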
STK33 inh = inhibitors of human STK33 kinase; inhibition, % at 10 µM; hit rate 0.073% among 320,000; purified STK33, MBP phosphorylation, ADP-Glo luminescence; Q9BYT3;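 active = inhibition at or above 25%, using the most active replicate where run in duplicate; inactive = inhibition below 25%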
Target sequence (Q9BYT3 whole entry, looked up): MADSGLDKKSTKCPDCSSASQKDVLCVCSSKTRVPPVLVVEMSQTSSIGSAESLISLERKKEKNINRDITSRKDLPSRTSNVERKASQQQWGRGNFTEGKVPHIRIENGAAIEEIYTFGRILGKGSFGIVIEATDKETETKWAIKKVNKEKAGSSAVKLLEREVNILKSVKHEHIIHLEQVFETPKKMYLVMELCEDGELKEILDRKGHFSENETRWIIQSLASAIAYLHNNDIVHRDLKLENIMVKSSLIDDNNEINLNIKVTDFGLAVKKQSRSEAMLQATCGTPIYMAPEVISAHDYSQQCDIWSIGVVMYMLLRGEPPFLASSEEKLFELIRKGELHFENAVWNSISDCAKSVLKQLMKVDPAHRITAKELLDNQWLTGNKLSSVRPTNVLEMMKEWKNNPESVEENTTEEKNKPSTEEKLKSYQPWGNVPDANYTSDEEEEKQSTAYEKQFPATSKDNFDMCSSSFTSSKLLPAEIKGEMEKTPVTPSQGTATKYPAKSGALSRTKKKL
Dyrk1A ADPGlo = blocks rat Dyrk1A kinase activity | Q63470 | ADP-Glo luminescence, NFATc1 peptide | inhibition, % at 12.5 µM | hit rate 0.43% among 310,000; in the data active = inhibition above about 50%;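 also: plate controls were vehicle with enzyme for no effect and no enzyme for full effect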
HIF activator = HIF pathway transcriptional activation; activation, % at 7.5 µM (by protocol); AID 1910; hit rate 0.32% among 300,000; U2OS HRE-luciferase reporter, luminescence; normalized: DMSO 0%, desferrioxamine 100%;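 active = mean activation of at least 10% of the iron chelator positive control signal, with at least half of replicates also reaching 10%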
PP5 primary = inhibitors of human protein phosphatase 5 (PP5). P53041. purified PP5c, OMFP substrate fluorescence. inhibition, % at 6.7 µM. hit rate 0.18% among 320,000;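 active = inhibition above the campaign's mean inhibition across all tested compounds plus 3 SD, cut at about 9.5% in these data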;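 also: 0% = DMSO only and 100% = 100 µM cantharidin control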
Numbers without * were called inactive; nt = not tested or not shown. An excerpt weighted towards active compounds, which were near 1.5% of everything screened.

SMILES	PP1 counter	STK33 inh	Dyrk1A ADPGlo	HIF activator	PP5 primary
CCOC(Cn1cc(C)c(=O)[nH]c1=O)OCC	2	0	nt	0	0
c1ccc(CNc2c3ccccc3nc3ccccc23)cc1	0	0	4	20*	0
O=C(N/N=C/c1cc(Br)ccc1O)c1ccncc1	-2	2	-2	34*	3
CCOc1ccccc1N=C1SCC(C)N1C(=O)C1CCN(c2ncnc3sc(C)c(C)c23)CC1 (stereo not drawn)	nt	nt	15	nt	nt
Cc1csc2nc(O)c(C(=O)NC3CCCCC3)c(=O)n12	0	0	2	-2	-1
N#Cc1ccc(NC(=O)Nc2ccc(Oc3ccc(NC(=O)Nc4ccc(C#N)cc4)cc3)cc2)cc1	17*	1	-5	1	7
CCc1ccccc1N1CC(C(=O)Nc2cc(C)on2)CC1=O (stereo not drawn)	0	0	-6	0	1
CCCCn1c(N)c(N(CCOC)C(=O)COC(=O)COc2ccccc2C#N)c(=O)[nH]c1=O	-4	-1	9	-20	0
CNC(=O)C1CC(=O)N(c2ccc(OCC(=O)N3CCCC3)cc2)C1 (stereo not drawn)	1	-1	-3	29*	-3
Cc1ccc(N2CN=C(c3ccccc3)NC2=S)cc1	0	-1	-13	3	2
CC(=O)Nc1sc(-c2ccccc2)nc1-c1ccccc1	-2	0	7	205*	-2
COc1ccc(C)c2sc(N(CCCN(C)C)C(=O)c3ccc(S(=O)(=O)N4CCc5ccccc5C4)cc3)nc12	5	0	5	-4	2
COc1ccc(OC)c(S(=O)(=O)N(C)CC(=O)N2CCCCC2)c1	-3	-2	nt	0	-1
Cc1oc2cc(O)ccc2c(=O)c1-c1ccccc1	-1	1	9	0	-1
Cc1cc(N2C(=O)C(O)=C(C(=O)c3cc4ccccc4o3)C2c2cccs2)no1 (stereo not drawn)	19*	-1	-1	2	3
COc1ccc(C(=O)NNC(=O)CCn2nnc(-c3ccc(Cl)cc3)n2)cc1OC	0	0	4	0	2
O=C(CCN1C(=O)S/C(=C\c2ccc(F)cc2)C1=O)Nc1ccc(C(=O)O)c(O)c1	-2	1	5	30*	-3
COc1ccccc1N(CC1CO1)S(=O)(=O)c1ccc(C)cc1 (stereo not drawn)	-3	-1	3	0	1
COc1ccc(C(=O)Nc2ccc(Cl)cc2C(=O)N2CCOCC2)cc1	1	0	nt	-1	-1
COc1ccc(OC)c(Nc2nc(N)nc(-c3cc4ccccc4o3)n2)c1	16*	-1	7	0	0
CCc1ccccc1NC(=O)CCC(=O)OCC(=O)c1ccc(-c2ccccc2)cc1	17*	-2	-3	0	-1
COc1ccc(NS(=O)(=O)c2ccc(OC)c(NC(=O)CNC(=O)c3ccc(OC)cc3)c2)cc1	7	0	1	nt	4
O=c1oc2c(O)c(O)cc3c(=O)oc4c(O)c(O)cc1c4c23	27*	12	34	nt	0
COc1ccc(C(=O)C2CCCN(C(=O)C3CCOCC3)C2)cc1OC (stereo not drawn)	1	-4	nt	424*	-1
CC(/C=N/Nc1nnc2c(n1)[nH]c1ccccc12)=C\c1ccco1	16*	1	3	1	3
SMILES	PP1 counter	STK33 inh	Dyrk1A ADPGlo	HIF activator	PP5 primary
c1ccc(CSC2=NNC(c3ccccn3)S2)cc1 (stereo not drawn)	4	-1	nt	14*	-1
O=C(N[C@@H](Cc1ccccc1)C(=O)N1CCN(S(=O)(=O)c2ccc(F)cc2)CC1)c1ccco1	nt	nt	3	nt	nt
COc1ccc(C(=O)CSc2nc(C(C)(C)C)nc3ccccc23)cc1	-2	0	nt	0	-2
Cc1ccccc1-n1c(SCC(=O)N/N=C/C=C/c2ccccc2[N+](=O)[O-])nc2ccccc2c1=O	17*	0	-1	-1	-2
CCOC(=O)C1=CNS(=O)(=O)NC1c1ccc2ccccc2c1 (stereo not drawn)	nt	nt	2	nt	nt
CC(C)c1ccc(N(C(=O)c2snc(C(N)=O)c2N)C(C(=O)NC2CCCC2)c2ccncc2)cc1 (stereo not drawn)	11	-1	3	44*	0
COc1ccc(/C=N/NC(=O)c2nn(-c3ccccc3)c(=O)c3c(N)scc23)cc1	7	1	3	0	3
O=C(CSC1=NNC(c2ccccn2)S1)Nc1ccc(C(F)(F)F)cc1 (stereo not drawn)	-3	-1	9	25*	1
COc1ccc(OC)c(S(=O)(=O)CC(O)CS(=O)(=O)c2ccccc2)c1 (stereo not drawn)	-2	0	-1	-1	1
